Bioassay records (PubChem)
Pf Dd2 growth – P. falciparum Dd2 growth inhibitors, primary screen, SYBR Green fluorescence, single dose replicates. AID 1159554, 2015. 72 h; stronger effect = lower value. hit rate 2.3% among 94,000. activity change, % at 10 µM; in the data active = activity change below about -80%; inconclusive = no clear call, values can overlap the other calls
C diff HTS – C. difficile growth inhibitors, primary screen, HTS; Clostridium difficile clinical isolate growth, OD600, 24 h; stronger effect = lower value; growth activity, negative = inhibition, % at 16 µg/mL (by protocol); hit rate 0.25% among 86,000; AID 1259249, 2017;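 active = mean growth activity at or below -80% and every replicate also at or below -80%; inconclusive = mean at or below -80% but some replicate above -80%; inactive = mean growth activity above -80%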;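 also: 0% = DMSO wells and -100% = levofloxacin 16 µg/mL wells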
T cruzi growth-1 – T. cruzi intracellular proliferation inhibitors, primary screen, cell-based, beta-gal Tulahuen parasites, NIH3T3 host, luminescence | inhibition, % at 8.34 µM | AID 624255, 2012 | hit rate 5.9% among 77,000 | T. cruzi beta-gal in NIH3T3, GalScreen luminescence, 90 h;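 active = mean inhibition above about 93%, with at least 55% of replicates each passing it, limit read from the data, passing the limit was not always enough; inconclusive = only one of those two conditions holds; inactive = neither condition holds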
T cruzi growth-2 – T. cruzi intracellular proliferation inhibitors, confirmation, cell-based, NIH3T3 host, beta-gal parasite, luminescence, cherry-pick | shares compounds with T cruzi growth-1 | T. cruzi beta-gal in NIH3T3, GalScreen luminescence, 90 h | inhibition, % at 8.35 µM | hit rate 72% among 5,600;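 active = mean replicate inhibition above about 95% and at least 55% of replicates individually reaching it, limit read from the data; inconclusive = only one of the two criteria is met; inactive = neither criterion is met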
T cruzi growth-3 – inhibitors of intracellular T. cruzi replication, confirmation, NIH3T3 host cells, beta-gal parasites, cherry-pick, set 2. hit rate 21% among 5,600. inhibition, % at 2.09 µM. shares compounds with T cruzi growth-1. T. cruzi beta-gal in NIH3T3, GalScreen luminescence, 90 h;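 active = mean inhibition above about 95%, with at least 55% of replicates also reaching it, limit read from the data; inconclusive = meets just one of the two conditions; inactive = meets neither condition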;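 also: plate controls were neutral control median for no effect and positive control median for full effect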
3T3 cytotox – cytotoxicity in mouse NIH/3T3 fibroblasts, confirmation, cytotoxicity control for T. cruzi proliferation inhibitor project, cell-based, cherry-pick, single point | AID 651742, 2012 | cytotoxicity (signal decrease), % at 8.35 µM | hit rate 14% among 5,600 | shares compounds with T cruzi growth-1 | NIH/3T3 viability, CellTiter-Glo ATP luminescence, 90 h;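 active = mean signal decrease across replicates above about 35% based on untreated-well scatter, with enough replicates individually passing, limit read from the data; inconclusive = no rule stated though some were filed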;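 also: 0% = median of neutral control wells and 100% = median of positive control wells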
NIH3T3 tox 2 – NIH/3T3 fibroblast cytotoxicity, confirmation, cytotoxicity control, cell-based, cherry-pick, single point, set 2; shares compounds with T cruzi growth-1; NIH/3T3 viability, CellTiter-Glo ATP luminescence, 90 h; hit rate 56% among 5,600; inhibition, % at 24.9 µM;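 active = mean loss of cell viability signal at or above a set limit, and enough replicates individually reaching it; inconclusive = meets only the mean limit or only the replicate share; inactive = meets neither condition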;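 also: 0% = median of neutral control wells and 100% = median of positive control wells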
* marks the source's active call; other numbers are inactive results; ? = inconclusive; · = no result given. Hits are enriched below; roughly 6.7% of the tested compounds scored in any of these assays.

SMILES	Pf Dd2 growth	C diff HTS	T cruzi growth-1	T cruzi growth-2	T cruzi growth-3	3T3 cytotox	NIH3T3 tox 2
Cc1ccc(S(=O)(=O)N2C[C@@H](O)COC[C@H]3O[C@@H](CC(=O)N[C@@H]4CCN(Cc5ccccc5)C4)CC[C@@H]32)cc1	-34	·	98*	82	73	-16	-41
C[C@H](CO)N1C[C@H](C)[C@H](CN(C)S(=O)(=O)c2ccc(F)cc2)Oc2cc(C3=CCCC3)ccc2S1(=O)=O	-30	14	118*	108*	78	37*	24*
C[C@@H]1CCCCO[C@H](CN(C)Cc2ccc(C(F)(F)F)cc2)[C@@H](C)CN([C@@H](C)CO)C(=O)c2cc(NS(C)(=O)=O)ccc2O1	-78	8	-20	·	·	·	·
C[C@H](CO)N1C[C@H](C)[C@H](CN(C)Cc2ccc(C(F)(F)F)cc2)OCCCC[C@H](C)Oc2ccc(N(C)C)cc2C1=O	-15	19	62	·	·	·	·
CC(=O)N(C)C[C@@H]1Oc2cc(C#CCC3CCCC3)ccc2S(=O)(=O)N([C@H](C)CO)C[C@H]1C	-37	-6	35	·	·	·	·
CCCNC(=O)C[C@@H]1C[C@H]2c3cc(NC(=O)c4cccnc4)ccc3O[C@H]2[C@@H](CO)O1	-1	-1	-76	·	·	·	·
CC(=O)N1[C@H](CO)[C@H](c2ccc(C3=CCCCC3)cc2)[C@@H]1CNC(=O)CC1CC1	-15	-8	·	·	·	·	·
CC(C)CC#Cc1ccc2c(c1)O[C@@H](CN(C)Cc1ccccn1)[C@@H](C)CN([C@@H](C)CO)S2(=O)=O	-38	·	116*	105*	62	4	102*
O=C(NC1CCCCC1)N1CC(=O)N2[C@H](CO)[C@@H](c3ccc(/C=C/c4ccccc4)cc3)[C@@H]2C1	-16	-13	·	·	·	·	·
C[C@@H]1CN([C@@H](C)CO)C(=O)c2cccc(NC(=O)C3CC3)c2O[C@H]1CN(C)S(=O)(=O)c1ccc(Cl)cc1	-2	1	26	·	·	·	·
C[C@@H]1CCCCO[C@@H](CN(C)C(=O)C2CCCCC2)[C@@H](C)CN([C@@H](C)CO)C(=O)c2cc(NS(=O)(=O)c3ccc(Cl)cc3)ccc2O1	-21	-2	93	·	·	·	·
C[C@@H]1CCCCO[C@H](CN(C)C(=O)Cc2ccccc2)[C@H](C)CN([C@H](C)CO)C(=O)c2cc(NC(=O)Nc3ccc(F)cc3)ccc2O1	-85*	3	103*	107*	108*	-21	2
O=C(Cc1ccccc1)N1CC[C@@H]2[C@H](CO)Nc3ccc(-c4ccc(F)cc4)cc3[C@@H]21	30	41	-1	·	·	·	·
O=C(CC1CC1)N1CC2(C1)[C@H](c1ccccc1)[C@@H](CO)N2C(=O)c1cccnc1	-57	-6	·	·	·	·	·
CC(C)NC(=O)N1CC[C@@H]2[C@H]1c1cc(-c3ccc(F)cc3)ccc1N(C)[C@@H]2CO	-10	22	108*	111*	85	-1	9
C[C@H](CO)N1C[C@H](C)[C@@H](CN(C)Cc2ccc3c(c2)OCO3)Oc2c(NC(=O)c3cnccn3)cccc2C1=O	-10	2	35	·	·	·	·
C[C@H]1CN([C@@H](C)CO)C(=O)Cc2cc(NS(=O)(=O)c3ccc(Cl)cc3)ccc2O[C@@H]1CN(C)Cc1ccccc1	-26	-1	102*	104*	50	-15	83*
CCCC(=O)Nc1ccc2c(c1)OC[C@@H](C)N(C(=O)CN(C)C)C[C@H](C)[C@@H](OC)CN(C)C2=O	9	·	0	·	·	·	·
C[C@@H]1CN([C@H](C)CO)C(=O)c2cc(C#CCc3ccccc3)cnc2O[C@@H]1CN(C)Cc1cccc(F)c1	-33	·	-5	·	·	·	·
C[C@H]1CN([C@@H](C)CO)C(=O)c2cc(NS(=O)(=O)c3cccs3)ccc2O[C@H]1CN(C)CC1CCCCC1	18	17	2	·	·	·	·
COc1ccc(CN(C)C[C@@H]2Oc3c(NC(=O)c4ccncc4)cccc3C(=O)N([C@@H](C)CO)C[C@H]2C)cc1	0	-1	105*	86	80	22	26*
O=C(Nc1ccccc1)[C@H]1[C@H](CO)[C@H]2Cn3c(cccc3=O)[C@H]2N1C(=O)C1CCC1	4	4	18	·	·	·	·
O=C(C1CC1)N1CCCCN2[C@@H](CO)[C@@H](c3ccc(C#CC4CC4)cc3)[C@@H]2C1	13	-15	50	·	·	·	·
C[C@H]1CN([C@@H](C)CO)S(=O)(=O)c2ccc(-c3ccncc3)cc2O[C@@H]1CN(C)Cc1ccccn1	-55	-3	117*	103*	99*	33	86*
C[C@@H]1CN([C@@H](C)CO)C(=O)c2cc(NC(=O)C3CCCCC3)ccc2O[C@H]1CN(C)Cc1ccc(-c2ccccc2)cc1	-40	·	110*	102*	100*	16	7
SMILES	Pf Dd2 growth	C diff HTS	T cruzi growth-1	T cruzi growth-2	T cruzi growth-3	3T3 cytotox	NIH3T3 tox 2
CC(C)NC(=O)N1[C@@H](C#N)[C@H](c2ccc(C#CC3CCCC3)cc2)[C@@H]1CO	-18	1	100*	106*	50	0	52*
CCCN1[C@@H]2Cn3c(ccc(-c4ccccc4F)c3=O)[C@H]1[C@@H](C(=O)NCC)[C@@H]2CO	3	0	-20	·	·	·	·
C[C@@H]1CCCCO[C@@H](CN(C)S(=O)(=O)c2cccs2)[C@H](C)CN([C@@H](C)CO)C(=O)c2cc(NC(=O)Nc3ccc4c(c3)OCO4)ccc2O1	-25	6	76	·	·	·	·
CC(C)[C@H](C)NC(=O)N(C)C[C@H]1OCc2ccccc2-c2c(n(C)c3ccccc23)C(=O)N([C@@H](C)CO)C[C@H]1C	-53	·	-12	·	·	·	·
C[C@@H]1CN([C@H](C)CO)C(=O)Cc2cc(NC(=O)Nc3ccc(F)cc3)ccc2O[C@H]1CN(C)S(=O)(=O)c1ccc(Cl)cc1	-22	-5	-89	·	·	·	·
C[C@@H]1CN([C@H](C)CO)S(=O)(=O)c2ccc(C#CCN(C)C)cc2O[C@@H]1CN(C)S(=O)(=O)c1cccc(F)c1	-33	2	·	·	·	·	·
C/C=C/c1ccc2c(c1)O[C@@H](CN(C)Cc1ccccc1)[C@@H](C)CN([C@@H](C)CO)S2(=O)=O	-17	1	37	·	·	·	·
COc1ccc(CN(C)C[C@@H]2Oc3ccc(NS(=O)(=O)c4ccc(C)cc4)cc3CC(=O)N([C@@H](C)CO)C[C@H]2C)cc1	-7	-5	·	·	·	·	·
C[C@H]1CN([C@@H](C)CO)C(=O)Cc2cc(NS(=O)(=O)c3ccc(Cl)cc3)ccc2O[C@@H]1CN(C)Cc1ccc(-c2ccccc2)cc1	-27	·	99*	105*	53	6	107*
